Bioassay records deposited in PubChem by National Center for Advancing Translational Sciences (NCATS).
A selection: hits, their analogues and other compounds. The true share with any hit is near 12%.
JMJD2A Tudor – blocks the human JMJD2A Tudor domain. 390,000 compounds, 4.4% hits. AlphaScreen JMJD2A-Tudor / H3K4me3 peptide binding. O75164. Potency, µM (top dose mostly 114 µM), inactives show at the top dose activity change, negative = inhibition, actives largely listed as inhibitors. AID 504339; further: on the % scale 0 is the no-effect control and ±100 the full control effect; nearly all actives have a fitted effect of over 50% in size
Target sequence (O75164 whole entry, looked up, the tested form may be a part): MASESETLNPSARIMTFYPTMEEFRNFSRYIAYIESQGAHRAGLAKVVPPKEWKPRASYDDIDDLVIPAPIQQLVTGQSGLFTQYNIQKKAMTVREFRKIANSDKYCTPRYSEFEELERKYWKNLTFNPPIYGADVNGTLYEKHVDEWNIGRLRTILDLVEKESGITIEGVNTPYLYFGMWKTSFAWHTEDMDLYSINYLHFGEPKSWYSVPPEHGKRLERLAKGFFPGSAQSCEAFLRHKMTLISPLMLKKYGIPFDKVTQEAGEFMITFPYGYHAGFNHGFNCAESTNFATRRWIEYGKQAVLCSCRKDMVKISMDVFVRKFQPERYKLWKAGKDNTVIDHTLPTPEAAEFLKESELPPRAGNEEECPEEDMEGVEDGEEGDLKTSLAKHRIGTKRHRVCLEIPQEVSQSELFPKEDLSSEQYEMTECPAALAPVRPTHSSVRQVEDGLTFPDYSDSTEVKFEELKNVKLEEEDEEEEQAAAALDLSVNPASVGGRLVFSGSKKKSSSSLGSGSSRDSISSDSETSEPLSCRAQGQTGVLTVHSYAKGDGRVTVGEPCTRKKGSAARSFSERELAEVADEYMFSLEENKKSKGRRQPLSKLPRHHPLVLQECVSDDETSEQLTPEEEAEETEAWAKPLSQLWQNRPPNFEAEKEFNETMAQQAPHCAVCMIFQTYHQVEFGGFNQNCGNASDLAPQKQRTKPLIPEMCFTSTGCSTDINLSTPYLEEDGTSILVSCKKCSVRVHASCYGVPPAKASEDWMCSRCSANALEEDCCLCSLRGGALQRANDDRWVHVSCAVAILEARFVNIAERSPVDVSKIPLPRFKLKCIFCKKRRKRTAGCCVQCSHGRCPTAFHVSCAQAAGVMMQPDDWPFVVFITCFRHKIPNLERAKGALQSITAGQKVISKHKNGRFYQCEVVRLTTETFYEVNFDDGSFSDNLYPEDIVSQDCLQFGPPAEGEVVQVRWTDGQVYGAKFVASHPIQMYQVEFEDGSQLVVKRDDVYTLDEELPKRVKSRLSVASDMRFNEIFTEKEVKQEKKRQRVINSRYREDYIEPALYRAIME
Sfp PPTase inh – Sfp phosphopantetheinyl transferase inhibition; Q9F4F7; Biochemical Sfp PPTase activity, qHTS; Potency, µM, for inactives: largest response in the series, negative = inhibition, most hits filed as inhibitors; 310,000 compounds, 3.5% hits;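 further: the enzyme is Sfp with the accession as filed and its product quenches rhodamine fluorescence; 0% = enzyme reaction without inhibitor and -100% = no enzyme wells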
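Reaction rates are the 30-min fluorescence difference (ex 525, em 598 nm) in wells containing 15 nM Sfp, 5 uM rhodamine-CoA and 12.5 uM BHQ-2-YbbR at pH 7.6 with 10 mM MgCl2.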
HP1b chromo inh – blocks HP1-beta chromodomain binding to methylated histone tails. AlphaScreen HP1-beta / biotin-H3K9me3 peptide binding. Potency, µM (highest dose often 114 µM), inactives show at the top dose activity change, negative = inhibition, usual class: inhibitors. AID 540317. 390,000 compounds, 0.56% hits; further: nearly all actives have a fitted effect of over 70% in size
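AlphaScreen: HP1-beta (50 nM) preformed 30 min with biotin-H3(1-18)K9me3 peptide (50 nM) in PBS pH 7.4, 0.01% Tween-20. Compound added for 30 min at RT, then streptavidin donor/nickel chelate acceptor beads (10 ug/mL) for 30 min.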
L3MBTL1 inh – L3MBTL1 (human) inhibition; AID 485360; AlphaScreen L3MBTL1–H3K9me1 peptide binding; 230,000 compounds, 0.66% hits; Q9Y468; Potency, µM (titrated, usually from 57.1 µM), for the others: at the highest dose activity, negative = inhibition, most hits filed as inhibitors; further: on the % scale 0 is the no-effect control and ±100 the full control effect; nearly all actives have a fitted effect of over 60% in size
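AlphaScreen assay: L3MBTL1 (50 nM final) was preincubated 30 min at room temperature with biotinylated H3(1-15)K9me1 peptide (75 nM final), then 30 min with library compounds; streptavidin donor and nickel chelate acceptor beads (10 ug/mL final) added, 30 min dark.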
G9a block – inhibitors of human histone lysine methyltransferase G9a; Q96KQ7; G9a H3K9 monomethylation, AlphaScreen, 2 h; Potency, µM (doses to about 102 µM), for the others: at the top dose activity, negative = inhibition, actives largely listed as inhibitors; 350,000 compounds, 8.8% hits; AID 504332; further: on the % scale 0 is the no-effect control and ±100 the full control effect; nearly all actives have a fitted effect of over 75% in size
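G9a (20 nM) was preincubated 15 min with compound, then reacted 2 h at room temperature with 500 nM biotin-H3K9 peptide and 20 µM SAM. Monomethyl-H3K9 detected by AlphaScreen using anti-H3K9me1 antibody.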
BAZ2B block – blocks human BAZ2B. 360,000 compounds, 4.4% hits. AlphaScreen BAZ2B-H3K14Ac peptide displacement. Q9UIF8. Potency, µM (titrated, usually from 114 µM), for the others: at the top dose activity change, negative = inhibition, usual class: inhibitors; further: on the % scale 0 is the no-effect control and ±100 the full control effect; nearly all actives have a fitted effect of over 60% in size
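AlphaScreen displacement: compounds (up to 110uM) incubated 30 min at room temperature with a preformed 50 nM BAZ2B/50 nM biotinylated H3K14Ac peptide complex in PBS pH 7.4 with Tween-20. Donor and acceptor beads at 10 ug/mL final added, 20 min light-protected before reading.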
* marks the source's active call; other numbers are inactive results; ? = inconclusive; . = no result shown; [ ] = remark or other dose. The call rests on the fitted dose curve; in most records, active means well fitted curve in the direction sought with a large enough effect; inconclusive means small, poorly fitted or top-dose-only effect, or another doubt; inactive means no such curve, though single readings can be large; an effect the other way counts as inactive or inconclusive. Potency means the concentration at half of the fitted maximal effect.

SMILES	JMJD2A Tudor	Sfp PPTase inh	HP1b chromo inh	L3MBTL1 inh	G9a block	BAZ2B block
S=C(Nc1ccccc1)Nc1ccccc1C#Cc1ccccc1	.	1%	.	.	.	.
O=C(N/N=C/c1ccc2ncccc2c1)c1cccc([N+](=O)[O-])c1	?	17%	205%	.	79µM*	-39%
COc1cccc(C(=O)N2CCN(C3CCN(Cc4ccccc4)CC3)CC2)c1OC	0.79µM*	79µM*	22µM*	.	?	18µM*
COC(=O)c1c(NC(=O)CN2C(=O)NC3(CCC(C)CC3)C2=O)sc2c1CCC2 (stereo not given)	-4%	.	34%	-3%	-5%[12.7 µM]	9%
COc1ccccc1NS(=O)(=O)c1cc(N2Cc3ccccc3C2=N)ccc1N1CCOCC1	?	?	?	-15%	14µM*	.
Cc1ccc2oc(=O)c(-c3ccc(O)cc3)c(C)c2c1	-12%	.	21%	3%	?	4%
Cc1ccc(OCc2nc(-c3ccccn3)n[nH]2)cc1	20µM*	-2%	51%	.	71%[59 µM]	4µM*
COc1ccc2c(c1OC)C(=O)N1C2SC[C@H]1C(=O)NC1CCCC1 (stereo not given in full)	-24%	2%	38%	.	?	-12%
O=C(Cc1ccc(NC(=O)C2CCN(C(=O)c3ccccc3)CC2)cc1)Nc1cccc(C(=O)N2CCCCC2)c1	-2%	.	42%	.	.	.
CN1CCN(c2nnc(-c3ccc(F)cc3)c3ccccc23)CC1	?	8%	-19%	.	40µM*	-28%
CC(=O)c1cccc(S(=O)(=O)NCCC(=O)Nc2ccc(S(N)(=O)=O)cc2)c1	9%	22%	35%	.	50µM*	19%
CC(NO)/C(=N\O)c1cccs1 (stereo not given)	79µM*	?	?	.	4µM*	?
COc1ccc(C(=O)/C=C/c2ccc(N3CCCCC3)c([N+](=O)[O-])c2)c(OC)c1	10µM*	-11%	16µM*	?	8.9µM*	8.9µM*
O=C(N/N=C/c1ccncc1)c1cc2c(ccc3ccccc32)o1	-22%	5%	37%	15%	14%[12.7 µM]	-2%
COc1ccccc1-c1nn2c(C3COc4ccccc4O3)nnc2s1 (stereo not given)	-36%	20µM*	-38%	-5%	3.5µM*	-23%
CCOc1ccc(N2CC(C(=O)Nc3cc(OCC)c(N4CCOCC4)cc3OCC)CC2=O)cc1 (stereo not given)	-28%	.	-7%	-11%	?	0%
CCC(CO)Nc1ncnc2c1cnn2-c1ccc(C)cc1 (stereo not given)	-15%	.	3%	.	13%[59 µM]	10%
CC(C)c1ccc(CNC(=O)C(=O)Nc2nccs2)cc1	?	-1%	11%	.	7.1µM*	-5%
O=C(CCCCn1c(=S)[nH]c2ccsc2c1=O)NCc1ccc2c(c1)OCO2	-33%	-14%	17%	14%	10µM*	?
Cc1cc2nn(-c3ccc(F)cc3)nc2cc1NC(=O)c1cccc2c(Cl)cccc12	1%	.	30%	.	-5%[59 µM]	-7%
COc1ccc(S(=O)(=O)Nc2cccc(-c3ccc(N4CCCCCC4)nn3)c2)cc1F	-19%	.	11%[57 µM]	.	-7%[59 µM]	-8%
C1CCN2CC3CC(CN4CCCC[C@@H]34)C2C1 (stereo not given in full)	.	-18%	.	.	.	.
O=[N+]([O-])c1cccc(/C=N\N2CCN(Cc3ccccc3Cl)CC2)c1	45µM*	-7%	?	-22%	10µM*	35µM*
CC(C)[n+]1ccn(C2=C([O-])c3ccccc3C(=O)/C2=N\S(=O)(=O)c2ccccc2)c1	-12%	-3%	7%	-14%	-36%[12.7 µM]	-23%
O=C(Oc1cccc(C(=S)N2CCOCC2)c1)c1cc([N+](=O)[O-])cc([N+](=O)[O-])c1	?	0%	-18%	3%	35µM*	?
SMILES	JMJD2A Tudor	Sfp PPTase inh	HP1b chromo inh	L3MBTL1 inh	G9a block	BAZ2B block
CC(C)(Oc1ccc(-c2ccco2)cc1)C(=O)O	.	35µM*	.	.	?	-37%
COc1ccc(S(=O)(=O)c2c(O)c3ccc(C(=O)Nc4cccc(F)c4)cc3[nH]c2=O)cc1	-6%	29%	23%	.	?	?
C[C@H]1CN=C(Nc2ccccc2)N1CC1CCCCCC1	-13%	4%	15%	9%	18%	-2%
Cc1ncoc1C(=O)N1CCc2c([nH]c3ccccc23)C1C(C)(C)C (stereo not given)	-22%	11%	19%	-16%	?	-28%
Clc1ccc(Nc2nc(C3CC3)cs2)cc1	-34%	?	29%	.	40µM*	-6%
CC(C)N(Cc1cnn(C)c1)C(=O)c1ccc(OC2CCN(Cc3ccccn3)CC2)cc1	-36%	-13%	28%	.	45µM*	89µM*
Cc1sc(N/N=C/c2cccs2)nc1-c1ccccc1	25µM*	-10%	?	-7%	45µM*	-27%
O=C(O)CCCCCN1C(=O)/C(=C/c2cn(-c3ccccc3)nc2-c2cccs2)SC1=S	32µM*	.	?	.	.	.
O=C(O)CCN1C(=O)/C(=C/c2cn(-c3ccccc3)nc2-c2cccs2)SC1=S	22µM*	21%	?	0%	-10%	-12%
N#Cc1c(N)sc2c1CCCCCC2	?	40µM*	?	-12%	18µM*	?
O=C(O)CCc1ccc(-c2cccs2)n1Cc1ccco1	?	25µM*	5%	.	?	50µM*
OC[C@@H](O)C(O[C@@H]1O[C@@H](CO)[C@H](O)[C@H](O)[C@H]1O)[C@H](O)[C@@H](O)CO (stereo not given in full)	.	8%	.	.	24%[59 µM]	.
CCn1c(SCC(=O)N(C)CC(=O)Nc2ccc(OC)cc2)nnc1-c1ccco1	-6%	.	34%	-2%	20µM*	10%
Cc1ccc(CNc2ncnc3ccc(-c4ccc5c(c4)OCO5)cc23)s1	-26%	.	.	.	.	.
Cc1cc(NC(=O)c2cc(-c3ccco3)on2)nn1Cc1ccc(Cl)cc1	-11%	18µM*	9%	-1%	.	?
CC1=CC(C)(C)N(S(=O)(=O)c2ccc(C)cc2)c2ccc(C)cc21	15%	-5%	69%	.	34%	12%
COc1ccc(OC)c2sc(N(CCN(C)C)C(=O)c3cc(Cl)sc3Cl)nc12	?	56µM*	?	.	?	.
CC1(C)c2ccccc2-n2c1cc1oc(=O)cc(O)c1c2=O	-22%	89µM*	19%	.	.	-3%
